The source of these data is PMC7862700, “An all-to-all approach to the identification of sequence-specific readers for epigenetic DNA modifications on cytosine”.

Experiment in all cases: DAPPL (digital affinity profiling via proximity ligation, sequencing); 10 mM Tris-HCl pH 7.5, 50 mM NaCl, 1 mM DTT, 4% glycerol, room temperature, 30 min; GST-TFs on glutathione beads, 16-mer random dsDNA library, 0.1% formaldehyde crosslink after washing; high values mean tight binding
One assay concerns the target T1, FEV (Homo sapiens, UniProt Q99581 1-238).
T1 sequence: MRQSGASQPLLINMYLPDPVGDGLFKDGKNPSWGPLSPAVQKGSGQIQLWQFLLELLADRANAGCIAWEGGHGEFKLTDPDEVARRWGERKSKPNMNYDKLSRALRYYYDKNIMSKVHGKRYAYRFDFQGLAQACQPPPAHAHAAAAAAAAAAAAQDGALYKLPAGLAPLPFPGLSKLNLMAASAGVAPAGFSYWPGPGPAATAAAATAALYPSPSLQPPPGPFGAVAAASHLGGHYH
The conditions noted are these: protein: recombinant; tags: N-terminal GST; dsDNA, one strand shown. The procedure, abridged: (§1)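 Sequencing on an Illumina NextSeq500 followed washing, crosslinking with 0.1% formaldehyde, proximity ligation (BsaI/T4 ligase, 1 h, 37 °C) and PCR amplification of pools that had been incubated for 30 min at room temperature with 200 nmole of a random double-stranded 16-mer DNA library in Tris/NaCl/DTT/glycerol buffer. Each pool held DNA-barcoded human transcription factors, expressed in yeast as GST fusions and captured on glutathione beads, plus a tag-only sample. Binding signal is a hexamer's read frequency for a factor divided by its frequency in the tag-only sample.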

For a further assay, the target named is ETV5 (Homo sapiens, UniProt P41161 1-510). The conditions noted are these: protein: recombinant; tags: N-terminal GST; dsDNA, one strand shown. Put shortly:
as §1

The target in a further assay is HSF1 (Homo sapiens, UniProt Q00613 1-529). Particulars: protein: recombinant; tags: N-terminal GST; chain copies: 3; dsDNA, one strand shown. Put shortly: as §1
Sequence of HSF1 (Q00613 whole entry): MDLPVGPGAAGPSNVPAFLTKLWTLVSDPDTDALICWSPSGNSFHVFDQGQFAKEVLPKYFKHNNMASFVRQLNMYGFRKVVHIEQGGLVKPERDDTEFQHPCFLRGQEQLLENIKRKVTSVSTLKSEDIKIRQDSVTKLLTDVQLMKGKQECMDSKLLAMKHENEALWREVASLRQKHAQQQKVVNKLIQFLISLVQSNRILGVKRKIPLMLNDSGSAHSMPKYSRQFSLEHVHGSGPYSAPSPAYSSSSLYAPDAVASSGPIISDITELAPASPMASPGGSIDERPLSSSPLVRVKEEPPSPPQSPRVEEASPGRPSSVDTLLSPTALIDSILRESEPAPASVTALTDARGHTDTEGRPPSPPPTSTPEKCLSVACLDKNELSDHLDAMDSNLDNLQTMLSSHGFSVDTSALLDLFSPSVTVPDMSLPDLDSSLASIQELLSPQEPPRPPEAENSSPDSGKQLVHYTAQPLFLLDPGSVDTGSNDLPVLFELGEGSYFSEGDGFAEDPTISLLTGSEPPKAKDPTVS
The target in the next assay is T2, SPIC (Homo sapiens, UniProt Q8N5J4 1-248).
T2 sequence: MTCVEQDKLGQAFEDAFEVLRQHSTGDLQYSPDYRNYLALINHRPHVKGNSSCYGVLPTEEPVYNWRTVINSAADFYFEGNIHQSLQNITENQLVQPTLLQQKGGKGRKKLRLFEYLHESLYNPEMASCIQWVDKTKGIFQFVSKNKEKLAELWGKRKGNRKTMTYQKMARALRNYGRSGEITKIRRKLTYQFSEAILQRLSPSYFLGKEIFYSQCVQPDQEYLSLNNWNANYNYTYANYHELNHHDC
The conditions noted are these: protein: recombinant; tags: N-terminal GST; dsDNA, one strand shown. Put shortly: as §1

Another assay concerns the target ELF4 (Homo sapiens, UniProt Q99607 1-663). Particulars: protein: recombinant; tags: N-terminal GST; dsDNA, one strand shown. Put shortly: as §1
In a further assay the target is T3, ELK4 (Homo sapiens, UniProt P28324-2 1-405).
T3 sequence: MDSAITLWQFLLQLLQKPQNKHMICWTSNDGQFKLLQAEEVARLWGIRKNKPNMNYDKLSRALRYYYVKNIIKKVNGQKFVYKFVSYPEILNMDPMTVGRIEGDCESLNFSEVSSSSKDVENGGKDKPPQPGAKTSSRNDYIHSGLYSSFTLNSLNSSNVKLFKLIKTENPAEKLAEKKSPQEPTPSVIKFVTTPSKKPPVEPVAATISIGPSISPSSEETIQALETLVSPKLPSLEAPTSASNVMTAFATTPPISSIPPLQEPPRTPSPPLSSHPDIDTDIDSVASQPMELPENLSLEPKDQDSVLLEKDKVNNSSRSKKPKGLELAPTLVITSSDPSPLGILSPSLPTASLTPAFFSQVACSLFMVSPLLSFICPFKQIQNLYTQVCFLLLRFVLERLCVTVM
The conditions noted are these: protein: recombinant; tags: N-terminal GST; dsDNA, one strand shown. The procedure, abridged: as §1

The next assay has as its target T4, ETV2 (Homo sapiens, UniProt O00321 1-342).
T4 sequence: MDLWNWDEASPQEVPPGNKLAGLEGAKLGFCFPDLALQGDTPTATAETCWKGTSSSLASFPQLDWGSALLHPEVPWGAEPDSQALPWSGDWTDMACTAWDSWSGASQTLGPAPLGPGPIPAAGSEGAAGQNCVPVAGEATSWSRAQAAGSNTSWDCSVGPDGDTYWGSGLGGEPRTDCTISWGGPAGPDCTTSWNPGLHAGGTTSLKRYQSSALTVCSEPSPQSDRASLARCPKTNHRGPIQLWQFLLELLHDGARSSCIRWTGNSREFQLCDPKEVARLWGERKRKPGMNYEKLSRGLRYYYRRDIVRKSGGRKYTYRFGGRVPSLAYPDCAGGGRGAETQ
The conditions noted are these: protein: recombinant; tags: N-terminal GST; dsDNA, one strand shown. The procedure, abridged: as §1

Another assay addresses T5, ELF3 (Homo sapiens, UniProt P78545 1-371).
T5 sequence: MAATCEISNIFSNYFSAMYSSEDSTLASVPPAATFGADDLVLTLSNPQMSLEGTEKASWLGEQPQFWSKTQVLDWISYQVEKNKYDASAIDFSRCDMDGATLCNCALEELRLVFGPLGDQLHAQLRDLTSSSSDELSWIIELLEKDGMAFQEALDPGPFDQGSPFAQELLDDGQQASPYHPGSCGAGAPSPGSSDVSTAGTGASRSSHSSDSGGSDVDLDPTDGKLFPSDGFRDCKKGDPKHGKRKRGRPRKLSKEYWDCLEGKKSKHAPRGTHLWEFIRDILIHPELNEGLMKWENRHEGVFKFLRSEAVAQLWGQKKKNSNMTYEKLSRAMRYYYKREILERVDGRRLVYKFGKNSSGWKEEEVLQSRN
The conditions noted are these: protein: recombinant; tags: N-terminal GST; dsDNA, one strand shown. The procedure, abridged: as §1

Another assay addresses CRX (Homo sapiens, UniProt O43186 1-299). Particulars: protein: recombinant; tags: N-terminal GST; dsDNA, one strand shown. Put shortly:
as §1

A further assay has as its target ETV1 (Homo sapiens, UniProt P50549 1-477). The conditions noted are these: protein: recombinant; tags: N-terminal GST; dsDNA, one strand shown. The procedure, abridged: as §1
The next assay concerns the target T6, ERF (Homo sapiens, UniProt P50548 1-548).
T6 sequence: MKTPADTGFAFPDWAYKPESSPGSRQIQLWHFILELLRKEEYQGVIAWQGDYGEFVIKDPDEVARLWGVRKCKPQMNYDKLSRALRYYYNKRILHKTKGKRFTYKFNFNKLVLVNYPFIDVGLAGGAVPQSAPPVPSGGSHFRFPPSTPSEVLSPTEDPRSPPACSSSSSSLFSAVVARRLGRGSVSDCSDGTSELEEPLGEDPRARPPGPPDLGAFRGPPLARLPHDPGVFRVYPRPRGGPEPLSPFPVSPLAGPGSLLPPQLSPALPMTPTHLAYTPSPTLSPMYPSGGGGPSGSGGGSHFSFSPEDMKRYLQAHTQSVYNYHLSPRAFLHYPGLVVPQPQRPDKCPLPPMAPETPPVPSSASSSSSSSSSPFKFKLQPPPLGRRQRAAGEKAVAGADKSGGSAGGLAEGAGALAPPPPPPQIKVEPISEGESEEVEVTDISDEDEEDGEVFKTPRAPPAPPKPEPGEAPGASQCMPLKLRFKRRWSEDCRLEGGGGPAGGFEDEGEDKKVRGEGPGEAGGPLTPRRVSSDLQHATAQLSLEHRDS
Particulars: protein: recombinant; tags: N-terminal GST; dsDNA, one strand shown. The procedure, abridged: as §1

A further assay addresses T7, ETV3L (Homo sapiens, UniProt Q6ZN32 1-361).
T7 sequence: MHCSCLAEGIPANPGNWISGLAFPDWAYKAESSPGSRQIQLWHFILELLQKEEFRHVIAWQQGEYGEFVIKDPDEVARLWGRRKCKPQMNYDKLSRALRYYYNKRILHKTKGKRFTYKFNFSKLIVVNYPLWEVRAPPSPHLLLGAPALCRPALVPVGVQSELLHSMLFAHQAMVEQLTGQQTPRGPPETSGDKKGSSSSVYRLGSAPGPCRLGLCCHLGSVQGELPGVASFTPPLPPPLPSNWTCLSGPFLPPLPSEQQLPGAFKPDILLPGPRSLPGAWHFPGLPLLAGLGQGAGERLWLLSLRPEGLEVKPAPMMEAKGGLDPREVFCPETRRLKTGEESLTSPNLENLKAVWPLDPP
Particulars: protein: recombinant; tags: N-terminal GST; dsDNA, one strand shown. The procedure, abridged:
as §1

The next assay concerns the target T8, ETS2 (Homo sapiens, UniProt P15036 1-469).
T8 sequence: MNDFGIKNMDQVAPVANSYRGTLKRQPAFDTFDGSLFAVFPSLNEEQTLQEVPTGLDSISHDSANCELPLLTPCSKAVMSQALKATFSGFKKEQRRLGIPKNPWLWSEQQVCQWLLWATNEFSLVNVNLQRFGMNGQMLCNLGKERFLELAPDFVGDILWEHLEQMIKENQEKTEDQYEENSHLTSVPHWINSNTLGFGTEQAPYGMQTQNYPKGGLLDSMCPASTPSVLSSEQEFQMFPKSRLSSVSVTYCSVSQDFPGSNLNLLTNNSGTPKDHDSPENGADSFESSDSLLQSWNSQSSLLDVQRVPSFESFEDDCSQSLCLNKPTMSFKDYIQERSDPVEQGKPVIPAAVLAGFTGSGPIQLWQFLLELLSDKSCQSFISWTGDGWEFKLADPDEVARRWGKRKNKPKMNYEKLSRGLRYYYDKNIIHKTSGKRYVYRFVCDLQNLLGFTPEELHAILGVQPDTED
Particulars: protein: recombinant; tags: N-terminal GST; dsDNA, one strand shown. Put shortly: as §1

A further assay concerns the target T9, SPDEF (Homo sapiens, UniProt O95238 1-335).
T9 sequence: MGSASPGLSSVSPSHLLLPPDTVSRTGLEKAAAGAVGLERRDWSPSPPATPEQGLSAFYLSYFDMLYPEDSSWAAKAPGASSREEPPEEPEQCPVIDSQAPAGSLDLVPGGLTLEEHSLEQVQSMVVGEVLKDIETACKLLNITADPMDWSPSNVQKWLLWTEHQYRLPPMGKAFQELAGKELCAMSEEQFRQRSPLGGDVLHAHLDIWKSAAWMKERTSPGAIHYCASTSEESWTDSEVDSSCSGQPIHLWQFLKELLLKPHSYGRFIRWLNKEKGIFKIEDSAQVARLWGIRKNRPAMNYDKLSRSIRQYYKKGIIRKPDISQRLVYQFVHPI
Particulars: protein: recombinant; tags: N-terminal GST; dsDNA, one strand shown. The procedure, abridged:
as §1

A further assay addresses T10, ETV7 (Homo sapiens, UniProt Q9Y603 1-341).
T10 sequence: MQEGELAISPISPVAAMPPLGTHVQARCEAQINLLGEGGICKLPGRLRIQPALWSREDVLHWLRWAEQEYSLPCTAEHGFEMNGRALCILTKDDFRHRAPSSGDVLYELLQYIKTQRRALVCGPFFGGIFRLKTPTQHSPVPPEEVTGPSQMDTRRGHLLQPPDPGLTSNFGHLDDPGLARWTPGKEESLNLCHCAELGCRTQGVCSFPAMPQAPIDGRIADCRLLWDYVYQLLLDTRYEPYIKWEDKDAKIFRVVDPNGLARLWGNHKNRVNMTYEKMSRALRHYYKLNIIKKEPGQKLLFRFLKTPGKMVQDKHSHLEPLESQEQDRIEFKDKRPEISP
Particulars: protein: recombinant; tags: N-terminal GST; dsDNA, one strand shown. The procedure, abridged:
as §1

The next assay addresses T11, ELF5 (Homo sapiens, UniProt Q9UKW6-2 1-255).
T11 sequence: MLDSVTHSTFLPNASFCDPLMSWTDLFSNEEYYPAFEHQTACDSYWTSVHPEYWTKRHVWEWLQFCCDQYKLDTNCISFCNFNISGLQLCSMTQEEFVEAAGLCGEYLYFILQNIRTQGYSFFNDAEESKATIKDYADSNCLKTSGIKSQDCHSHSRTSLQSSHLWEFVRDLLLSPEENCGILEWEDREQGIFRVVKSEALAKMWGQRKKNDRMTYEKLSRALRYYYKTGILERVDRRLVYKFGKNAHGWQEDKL
The conditions noted are these: protein: recombinant; tags: N-terminal GST; dsDNA, one strand shown. The procedure, abridged:
as §1

For the next assay, the target named is T12, ETV3 (Homo sapiens, UniProt P41162-2 1-143).
T12 sequence: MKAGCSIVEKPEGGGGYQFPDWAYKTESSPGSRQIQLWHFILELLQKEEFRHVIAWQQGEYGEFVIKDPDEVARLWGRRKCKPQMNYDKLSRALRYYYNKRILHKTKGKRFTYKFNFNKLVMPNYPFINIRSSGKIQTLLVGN
Particulars: protein: recombinant; tags: N-terminal GST; dsDNA, one strand shown. The procedure, abridged:
as §1

In another assay the target is ETV6 (Homo sapiens, UniProt P41212 1-452). Particulars: protein: recombinant; tags: N-terminal GST; dsDNA, one strand shown. Put shortly: as §1
Sequence of ETV6 (P41212 whole entry): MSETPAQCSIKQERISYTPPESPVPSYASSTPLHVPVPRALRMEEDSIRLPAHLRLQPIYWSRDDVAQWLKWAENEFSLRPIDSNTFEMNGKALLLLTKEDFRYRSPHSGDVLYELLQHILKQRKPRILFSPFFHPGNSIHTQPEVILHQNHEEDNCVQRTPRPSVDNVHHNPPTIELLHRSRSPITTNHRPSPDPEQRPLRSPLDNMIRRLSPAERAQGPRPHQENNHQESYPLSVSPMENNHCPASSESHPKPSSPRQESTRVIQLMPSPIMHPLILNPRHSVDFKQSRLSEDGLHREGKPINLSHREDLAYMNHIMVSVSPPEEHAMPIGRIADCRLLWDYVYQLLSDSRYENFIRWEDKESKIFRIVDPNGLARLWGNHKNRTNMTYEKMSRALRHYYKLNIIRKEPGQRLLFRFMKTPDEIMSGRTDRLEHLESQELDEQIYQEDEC

Sequence of ELF4 (Q99607 whole entry): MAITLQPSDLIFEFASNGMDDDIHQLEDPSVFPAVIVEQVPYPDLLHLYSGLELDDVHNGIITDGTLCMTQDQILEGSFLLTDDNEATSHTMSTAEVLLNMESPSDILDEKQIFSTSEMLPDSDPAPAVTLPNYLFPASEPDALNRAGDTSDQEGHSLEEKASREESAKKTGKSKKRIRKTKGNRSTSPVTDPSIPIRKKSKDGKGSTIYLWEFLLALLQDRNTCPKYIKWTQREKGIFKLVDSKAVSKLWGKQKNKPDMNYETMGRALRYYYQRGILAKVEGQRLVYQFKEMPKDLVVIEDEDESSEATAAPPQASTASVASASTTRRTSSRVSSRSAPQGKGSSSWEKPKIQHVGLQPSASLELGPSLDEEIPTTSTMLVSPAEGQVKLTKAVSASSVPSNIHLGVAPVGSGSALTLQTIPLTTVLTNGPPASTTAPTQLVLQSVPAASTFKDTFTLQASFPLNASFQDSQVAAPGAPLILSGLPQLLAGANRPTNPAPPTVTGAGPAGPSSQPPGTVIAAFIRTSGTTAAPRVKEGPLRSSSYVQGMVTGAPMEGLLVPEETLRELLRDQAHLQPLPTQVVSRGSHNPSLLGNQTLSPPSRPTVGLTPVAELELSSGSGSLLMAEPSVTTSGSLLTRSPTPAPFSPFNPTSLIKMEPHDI
Sequence of ETV5 (P41161 whole entry): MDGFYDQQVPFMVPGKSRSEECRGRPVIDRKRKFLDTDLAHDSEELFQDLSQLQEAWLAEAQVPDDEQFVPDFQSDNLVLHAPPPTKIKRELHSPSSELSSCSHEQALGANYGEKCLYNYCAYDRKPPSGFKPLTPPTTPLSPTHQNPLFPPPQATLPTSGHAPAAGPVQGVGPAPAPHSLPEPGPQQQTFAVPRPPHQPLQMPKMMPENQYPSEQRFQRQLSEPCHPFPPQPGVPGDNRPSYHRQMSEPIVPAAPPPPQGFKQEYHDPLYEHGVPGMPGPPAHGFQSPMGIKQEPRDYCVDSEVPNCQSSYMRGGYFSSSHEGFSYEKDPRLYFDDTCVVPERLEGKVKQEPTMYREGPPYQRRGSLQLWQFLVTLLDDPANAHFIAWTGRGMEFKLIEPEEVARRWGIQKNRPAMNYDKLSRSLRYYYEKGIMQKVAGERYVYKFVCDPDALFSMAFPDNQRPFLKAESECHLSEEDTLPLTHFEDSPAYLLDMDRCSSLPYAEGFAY
Sequence of ETV1 (P50549 whole entry): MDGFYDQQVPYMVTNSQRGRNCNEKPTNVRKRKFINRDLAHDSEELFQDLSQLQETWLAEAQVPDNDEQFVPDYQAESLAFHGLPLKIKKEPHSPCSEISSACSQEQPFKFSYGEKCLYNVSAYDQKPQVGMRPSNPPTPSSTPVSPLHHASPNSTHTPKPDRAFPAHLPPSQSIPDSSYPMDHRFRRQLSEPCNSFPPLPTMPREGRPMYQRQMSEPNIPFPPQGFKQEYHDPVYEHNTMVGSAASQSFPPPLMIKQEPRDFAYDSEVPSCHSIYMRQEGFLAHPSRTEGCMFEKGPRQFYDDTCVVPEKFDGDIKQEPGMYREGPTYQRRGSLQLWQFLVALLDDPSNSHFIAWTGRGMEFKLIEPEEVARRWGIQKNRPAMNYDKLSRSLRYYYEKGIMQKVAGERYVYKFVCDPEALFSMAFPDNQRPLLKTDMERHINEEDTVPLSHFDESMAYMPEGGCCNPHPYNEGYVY
Sequence of CRX (O43186 whole entry): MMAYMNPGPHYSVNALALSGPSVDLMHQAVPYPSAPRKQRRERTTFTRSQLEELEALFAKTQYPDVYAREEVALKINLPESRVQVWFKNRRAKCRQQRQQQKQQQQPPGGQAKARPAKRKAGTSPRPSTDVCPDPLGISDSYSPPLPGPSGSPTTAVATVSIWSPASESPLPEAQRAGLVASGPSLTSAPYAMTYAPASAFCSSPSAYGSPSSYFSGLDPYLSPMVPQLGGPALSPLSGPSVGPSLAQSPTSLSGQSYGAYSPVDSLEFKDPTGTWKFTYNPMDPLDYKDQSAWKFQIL

For TTAGCT, the binding signal is 1.2 fold enrichment (6-mer frequency, TF over GST control) with FEV; 1.2 fold enrichment (6-mer frequency, TF over GST control) with ETV5; 1.82 fold enrichment (6-mer frequency, TF over GST control) with HSF1; 1.16 fold enrichment (6-mer frequency, TF over GST control) in the assay with SPIC; 1.28 fold enrichment (6-mer frequency, TF over GST control) with ELF4; 1.24 fold enrichment (6-mer frequency, TF over GST control) in the assay with ELK4. Besides, the binding signal in the assay with ETV2 was 1.28 fold enrichment (6-mer frequency, TF over GST control); with ELF3, 1.18 fold enrichment (6-mer frequency, TF over GST control); with CRX, 2.63 fold enrichment (6-mer frequency, TF over GST control); with ETV1, 1.2 fold enrichment (6-mer frequency, TF over GST control); in the assay with ERF, 1.2 fold enrichment (6-mer frequency, TF over GST control); with ETV3L, 1.16 fold enrichment (6-mer frequency, TF over GST control). The binding signal with ETS2 was 1.26 fold enrichment (6-mer frequency, TF over GST control); in the assay with SPDEF it was 1.08 fold enrichment (6-mer frequency, TF over GST control); with ETV7, 1.17 fold enrichment (6-mer frequency, TF over GST control); with ELF5, 1.13 fold enrichment (6-mer frequency, TF over GST control); with ETV3 it was 1.19 fold enrichment (6-mer frequency, TF over GST control); in the assay with ETV6, 1.26 fold enrichment (6-mer frequency, TF over GST control).
